Screens deposited in PubChem by Broad Institute.
Not all results are given here.
aSyn UTR act: Activators via SNCA 5'UTR binding, MLPCN | 7.1% of 300,000 active | activity score, % (tested at 7.5 µM), hits read low | alpha-synuclein 5'UTR reporter, activators screen | AID 1814; in the data active = activity score below about -60%
Of the large screens only hits and unclear results are named; the others gave an inactive call.

CC(=O)Nc1cccc(-c2cn3ccc(C)cc3n2)c1	aSyn UTR act -107
COCCCOc1ccnc(CS(=O)c2nc3ccccc3[nH]2)c1C (configuration not stated)	aSyn UTR act -111.3
COc1cc2c(cc1NC(=O)c1ccc3c(c1)OCO3)oc1ccccc12	aSyn UTR act -285
CCc1c(C)nc2cc(-c3ccc(Cl)cc3)[nH]n2c1=O	aSyn UTR act -98.0
O=C(O)c1cccc(N/N=C/c2cccs2)c1	none
COc1ccc(N/C(C)=C/C(=O)c2ccccc2)cc1	aSyn UTR act -151
CC(C)CCOc1ccc(C(=O)NCCC(=O)N2CCOCC2)cc1	aSyn UTR act -82
Cc1cccc(N2Cc3ccc(Br)cc3C2)c1	aSyn UTR act -124.7
COc1ccccc1-c1cnn2c(NCCc3ccccc3)cc(C)nc12	aSyn UTR act -111.8
O=C(Nc1ccccc1F)n1ncc2cc(Cl)ccc21	aSyn UTR act -73
c1ccc(-c2nc(C3CCCCC3)no2)cc1	aSyn UTR act -203.9
Cc1sc(NC(=O)c2cccs2)nc1-c1ccccc1	aSyn UTR act -199
CCC(=O)n1nc(-c2ccc(OC)cc2)nc1NCc1cccs1	aSyn UTR act -102
Cc1cc(Cl)c2oc(C(=O)N3CCN(c4cccc(C)n4)CC3)c(C)c2c1	aSyn UTR act -127
CCN(CC)CCN1C(=O)C(=O)/C(=C(/O)c2cnn(-c3ccccc3)c2C)C1c1ccc(C)o1 (configuration not stated)	aSyn UTR act -77
c1ccc2[nH]c(SCCN3CCOCC3)nc2c1	aSyn UTR act -77.7
CN=c1scc(-c2ccccc2F)n1/N=C(\C)c1cccnc1	aSyn UTR act -163
CCNC(=O)NC(=O)COC(=O)c1ccccc1SCC(=O)NC(=O)NCC	aSyn UTR act -121.6
Cc1ccc(NC(=O)c2ccc(NCCCN3CCC(C)CC3)c([N+](=O)[O-])c2)c(C)c1	aSyn UTR act -63
CNc1sc(C(=O)c2ccc(F)cc2)c(N)c1-c1nc2ccccc2s1	aSyn UTR act -136.8
COC(=O)Cn1c(SCc2ccccc2)nc2ccccc21	aSyn UTR act -166
Cc1ccc(-n2nc(C)c3c2OC(N)=C(C#N)C3c2ccc(F)cc2)cc1 (configuration not stated)	aSyn UTR act -74.8
CCOc1ccc(/C=N/Nc2cc(C)nc(N3CCOCC3)n2)cc1	aSyn UTR act -105
CCCN1CCC(=O)N([C@H](CSc2ccc(Br)cc2)c2ccccc2)CC1	aSyn UTR act -120
Cc1cccc(NC(=O)c2ccc(N(C)C3CCCCC3)c([N+](=O)[O-])c2)n1	aSyn UTR act -64
CCc1ccc2[nH]c(=O)c(CN(Cc3nnnn3C3CCCC3)C3CCCCC3)cc2c1	aSyn UTR act -70
CCCC[n+]1c(-c2ccc(Cl)cc2Cl)csc1Nc1ccccc1	aSyn UTR act -127.7
CC(C)C(=O)Nc1nc2cc3c(cc2s1)OCO3	aSyn UTR act -179
COC(=O)c1nn(-c2ccc(-c3ccccc3)cc2)cc1O	none
O=c1c2ccccc2sc2ccc(NCCCN3CCOCC3)cc12	aSyn UTR act -158.4
COC(=O)CCN1CCc2cc(N=Nc3ccc([N+](=O)[O-])cc3)ccc21	aSyn UTR act -96
CCOC(=O)c1csc(NC(=O)c2ccccc2)n1	aSyn UTR act -158
COC(=O)c1ccc(N=Nc2ccccc2)cc1	aSyn UTR act -132
O=C(Nc1ccccc1)Nc1ccc2snnc2c1	aSyn UTR act -147.4
Cc1cc(N)c(NC2=CC(=O)CC(C)(C)C2)cc1C	aSyn UTR act -108
CCc1nnc(NC(=O)Nc2ccc(OC)cc2)s1	aSyn UTR act -162
CCOC(=O)c1sc(Nc2ccccc2Cl)nc1C	aSyn UTR act -184
CN(CCOC(=O)CN1C(=O)c2ccccc2C1=O)C1=NS(=O)(=O)c2ccccc21	aSyn UTR act -88.8
CN(C)c1nc(-c2ccccn2)nnc1-c1ccccc1	none
Nc1nc2ccc(OC(F)(F)F)cc2s1	aSyn UTR act -74
COc1ccc(-c2csc(Nc3ncccc3C)n2)cc1	aSyn UTR act -118
Cc1ccc(C2=CC(c3cccs3)n3nnnc3N2)cc1 (configuration not stated)	aSyn UTR act -187
CC(C)CCn1c(SCc2ccc(Cl)cc2)nc2c1c(=O)[nH]c(=O)n2C	none
Oc1ccc(Br)cc1C=Nc1ccc2c3c(cccc13)CC2	aSyn UTR act -69
O=C(O)c1ccccc1C(=O)NNc1cccc(Cl)n1	aSyn UTR act -108
Cc1ccc(NC(=S)NC(=O)C2CCCC2)cc1C	aSyn UTR act -131
CCc1cc(C(=O)Nc2ccccc2)cs1	aSyn UTR act -134.4
COCc1cc(=O)oc2cc(NC(=O)c3ccc(C(C)(C)C)cc3)ccc12	aSyn UTR act -110
O=C(N/N=C/c1cn(-c2ccccc2)nc1-c1cccs1)c1ccc(Cl)cc1	aSyn UTR act -65.8
Cc1cc(=O)oc2cc(NC(=O)c3ccccc3OC(F)F)ccc12	aSyn UTR act -114
O=C1CS/C(=N/N=C/c2ccccc2)N1Cc1ccco1	aSyn UTR act -81
CCN(CC)c1ccc(C(=O)n2cnc3ccccc32)cc1	aSyn UTR act -128
Cc1nc2ccc(NC(=O)c3ccc4ccccc4n3)cc2s1	aSyn UTR act -71.1
O=c1c2ccccc2nc2c3ccccc3cnn12	aSyn UTR act -171.9
Cc1cccc(/C(N)=N/OC(=O)c2cccnc2)c1	aSyn UTR act -73
O=C(Nc1ccc2oc(-c3cccnc3)nc2c1)c1ccc([N+](=O)[O-])o1	aSyn UTR act -97
CCOC(=O)c1nn(-c2ccc(Cl)cc2)cc1O	aSyn UTR act -124
COc1cccc2[nH]c3c(N4CCCC(C)C4)ncnc3c12 (configuration not stated)	aSyn UTR act -143
Cc1ccc(O)c(-c2cc(-c3ccccc3F)[nH]n2)c1	aSyn UTR act -115
CC(=C/c1ccc(C(C)C)cc1)/C=N/NC(=O)CSc1ccccn1	aSyn UTR act -163.7
Cc1ccc(C)c(NC(=O)c2cc(=O)c3ccccc3o2)c1	aSyn UTR act -134
O=C(NCCc1c[nH]c2ccccc12)c1cccnc1	aSyn UTR act -67
O=C(N/N=C(\c1ccccc1)c1cccnc1)c1cccc(F)c1	none
Cc1cccc(OCCn2c(=O)n(C)c3ccccc32)c1	aSyn UTR act -162
CCCc1ccc(OCc2nc(-c3ccc(NC(=O)c4ccco4)cc3)no2)cc1	aSyn UTR act -119
N/C(=N\OC(=O)CCCc1ccccc1)c1ccccn1	aSyn UTR act -69
Cc1cccc(C(=O)Nc2ccccc2C(=O)OCC(=O)Nc2ccc(C#N)cc2)c1	aSyn UTR act -100.0
COc1ccc(C(NC(C)=O)c2cc(Cl)c3cccnc3c2O)cc1 (configuration not stated)	none
CC1(C)COCN1S(=O)(=O)c1ccc(C(=O)Nc2nnc(-c3ccc(Cl)s3)o2)cc1	none
C=C[C@@]1(C)CC(=O)[C@]2(O)[C@@]3(C)[C@@H](O)CCC(C)(C)[C@@H]3[C@H](O)[C@H](OC(C)=O)[C@@]2(C)O1	none
Cc1ccc(NCc2ccccc2O)cc1C	aSyn UTR act -116
CN1CCCC1CCNc1ccc2sc3ccccc3c(=O)c2c1 (configuration not stated)	aSyn UTR act -114.0
O=[N+]([O-])c1ccc(O)c(NC(=S)Nc2ccccc2)c1	aSyn UTR act -156.6
Cc1ccc(SC[C@H](CC(C)C)N2CCN(C)CCC2=O)cc1	aSyn UTR act -135
COc1cc(/C=C2/CC/C(=C/c3ccc(O)c(OC)c3)C2=O)ccc1O	aSyn UTR act -71
CC1CCN(S(=O)(=O)c2ccc(C(=O)Nc3ccccn3)cc2)CC1	aSyn UTR act -120
Cc1ccc(S(=O)(=O)Nc2cccc3cccnc23)cc1	none
c1ccc2cc(OCc3nc4ccccc4[nH]3)ccc2c1	aSyn UTR act -166.5
Cc1cc(C)cc(C(=O)Nc2ccc(N3CCCC3)cc2)c1	aSyn UTR act -120
CC(C)c1ccc(CNc2ccc3c(c2)ncn3C)cc1	aSyn UTR act -205.8
N/C(Cc1cccs1)=N\OC(=O)COc1ccccc1Cl	aSyn UTR act -174
